Test results as given in PubChem BioAssay AID1851 (National Center for Advancing Translational Sciences (NCATS), 2009).
In all, about 16,000 compounds went through this assay and about 2,600 (16%) were called active. Another 20% or so got no clear call; they are omitted. These entries were drawn from the full list. Values without a mark were called inactive. Calls follow the shape of the dose curve; as a rule, active = well fitted curve in the direction sought with a large enough effect; inconclusive = small, poorly fitted or top-dose-only effect, or effect the other way; inactive = no such curve, though single readings can be large or run the other way.

molecular target: Cytochrome P450 2D6 (Homo sapiens) (UniProt P10635); experiment: Cytochrome panel assay with activity outcomes; details: recombinant CYP, pro-luciferin dealkylation, luminescence, p450-cyp2d6; series mostly up to 57.1 µM; activity, negative = inhibition: at the top concentration
Sequence (P10635 whole entry, looked up): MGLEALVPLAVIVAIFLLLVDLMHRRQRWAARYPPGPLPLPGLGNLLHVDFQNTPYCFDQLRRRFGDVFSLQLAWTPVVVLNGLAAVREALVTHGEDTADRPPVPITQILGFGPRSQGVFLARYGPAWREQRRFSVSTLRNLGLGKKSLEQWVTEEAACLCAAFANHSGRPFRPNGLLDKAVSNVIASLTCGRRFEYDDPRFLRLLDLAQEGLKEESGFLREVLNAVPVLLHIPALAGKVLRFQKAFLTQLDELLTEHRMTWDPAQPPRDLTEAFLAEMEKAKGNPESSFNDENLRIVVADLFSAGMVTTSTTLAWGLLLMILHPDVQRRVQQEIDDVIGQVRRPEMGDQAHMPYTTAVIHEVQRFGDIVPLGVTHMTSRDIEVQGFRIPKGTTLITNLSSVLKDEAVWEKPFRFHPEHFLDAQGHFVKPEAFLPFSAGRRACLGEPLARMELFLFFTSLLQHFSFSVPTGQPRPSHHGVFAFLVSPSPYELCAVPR
% is scaled to controls: 0 for no effect and ±100 for the full control effect.

Compound	activity, negative = inhibition	AC50
CC1(C)OC(=O)C(=CNCC(O)c2ccccc2)C(=O)O1 (stereo not given)	19.5%	–
CCOC(=O)Nc1ccc(C)cc1NC(=O)OCC	10.5%	–
COc1ncc2ncc(=O)n(Cc3cccs3)c2n1	–	inactive
CC(C)CN1CCCC2(CCN(C(=O)c3cc(C(F)(F)F)cc(C(F)(F)F)c3)CC2)C1	–	10 µM (active)
COc1ccc2c(c1OC)C(=O)N(C(C)C(=O)O)C2=O (stereo not given)	25.2%	–
CNc1ccnc(-c2ccccc2OC)n1	–	5.01 µM (active)
COC(=O)Nc1ccc2[nH]cc(CCNC(C)=O)c2c1	-11.2%	–
CN1CCN(CCCBr)CC1	3.38% [at 11.4 µM]	–
Nc1nc2ncc(CNc3ccc(C(=O)N[C@@H](CCC(=O)O)C(=O)O)cc3)nc2c(=O)[nH]1	4.78% [at 25.6 µM]	–
COc1cccc(/C(O)=C2/C(=O)C(=O)N(c3ccccn3)C2c2ccc(OC)c(OC)c2)c1 (stereo not given)	-0.578%	–
CNC(=S)Nc1ccc(Nc2ccccc2)cc1	-29.5%	–
CN(Cc1ccco1)c1ncnc2ccc(-c3cccc(NS(C)(=O)=O)c3)cc12	–	20 µM (active)
COc1ccc(C(=O)NC2(C(F)(F)F)C(=O)Nc3c2c(=O)[nH]c(=O)n3CCc2ccc(OC)c(OC)c2)cc1 (stereo not given)	5.12%	–
COc1ccc(S(=O)(=O)N2CCC(N3CCCCC3)CC2)cc1	–	0.316 µM (active)
Cn1c(Cc2cccc3ccccc23)nnc1SCC(=O)N1CCN(c2ccccc2)CC1	-4.52%	–
COC(=O)c1ccc(C(=O)OC)c(NC(=S)N2CCN(c3ccccc3)CC2)c1	-16.5%	–
N[C@@]1(C(=O)O)CN[C@H](C(=O)O)C1	6.38%	–
CCCCNN	-18.7% [at 11.4 µM]	–
S=C(Nc1ccc2c(c1)Cc1ccccc1-2)Nc1ccc2c(c1)Cc1ccccc1-2	1.03% [at 11.4 µM]	–
COC(=O)COc1ccc(/C=C2/SC(=O)N(CC(=O)N3CCCC3)C2=O)cc1Br	14%	–
O=C(O)c1nnsc1-c1csnn1	-6.92% [at 11.4 µM]	–
Cc1ccc(C)c(NC(=O)Cn2nnc(C(=O)NCc3cccs3)c2N)c1	-4.92%	–
COc1ccc(NC(=O)N2CC[C@@]3(CCCN(S(C)(=O)=O)C3)C2)cc1	20.3%	–
COc1ccc(OC[C@@H](CO)OC)cc1	-7.62% [at 11.4 µM]	–
CCOc1ccc(N(CCC#N)S(=O)(=O)c2ccc(OC)cc2)cc1	-14.3%	–
